This is an account of results in paper PMC7862700, “An all-to-all approach to the identification of sequence-specific readers for epigenetic DNA modifications on cytosine”.

Common to all, as to test: DAPPL (digital affinity profiling via proximity ligation, sequencing); 10 mM Tris-HCl pH 7.5, 50 mM NaCl, 1 mM DTT, 4% glycerol, room temperature, 30 min; GST-TFs on glutathione beads, 16-mer random dsDNA library, 0.1% formaldehyde crosslink after washing; high values mean tight binding
Common to all, as to settings: protein: recombinant; tags: N-terminal GST; dsDNA, one strand shown

The target of one experiment is T1, FLI1 (Homo sapiens, UniProt Q01543 1-452).
T1 sequence: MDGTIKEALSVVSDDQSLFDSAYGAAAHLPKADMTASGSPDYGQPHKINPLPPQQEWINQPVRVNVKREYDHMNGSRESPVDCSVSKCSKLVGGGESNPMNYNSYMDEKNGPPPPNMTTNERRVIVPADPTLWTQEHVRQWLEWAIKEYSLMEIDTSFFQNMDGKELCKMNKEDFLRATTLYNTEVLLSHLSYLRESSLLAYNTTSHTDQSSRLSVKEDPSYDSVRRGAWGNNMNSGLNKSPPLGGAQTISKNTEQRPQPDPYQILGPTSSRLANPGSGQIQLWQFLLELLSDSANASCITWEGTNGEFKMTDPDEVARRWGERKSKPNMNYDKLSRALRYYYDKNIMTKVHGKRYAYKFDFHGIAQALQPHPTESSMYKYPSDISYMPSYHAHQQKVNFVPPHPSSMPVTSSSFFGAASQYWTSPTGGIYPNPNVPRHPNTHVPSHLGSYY
The essentials: (§1)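 Binding signal is defined as a hexamer's read frequency for one factor over its frequency for the tag-only sample. To obtain reads, GST-fused human transcription factors were expressed in yeast, captured on glutathione beads, barcoded with DNA and pooled with that sample. Pools met 200 nmole of a 16-mer random double-stranded DNA library in Tris/NaCl/DTT/glycerol buffer for 30 min at room temperature before washing, 0.1% formaldehyde crosslinking, proximity ligation (BsaI/T4 ligase, 1 h, 37 °C), PCR and Illumina NextSeq500 sequencing.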

In the next experiment the target is T2, ELK1 (Homo sapiens, UniProt P19419 1-428).
T2 sequence: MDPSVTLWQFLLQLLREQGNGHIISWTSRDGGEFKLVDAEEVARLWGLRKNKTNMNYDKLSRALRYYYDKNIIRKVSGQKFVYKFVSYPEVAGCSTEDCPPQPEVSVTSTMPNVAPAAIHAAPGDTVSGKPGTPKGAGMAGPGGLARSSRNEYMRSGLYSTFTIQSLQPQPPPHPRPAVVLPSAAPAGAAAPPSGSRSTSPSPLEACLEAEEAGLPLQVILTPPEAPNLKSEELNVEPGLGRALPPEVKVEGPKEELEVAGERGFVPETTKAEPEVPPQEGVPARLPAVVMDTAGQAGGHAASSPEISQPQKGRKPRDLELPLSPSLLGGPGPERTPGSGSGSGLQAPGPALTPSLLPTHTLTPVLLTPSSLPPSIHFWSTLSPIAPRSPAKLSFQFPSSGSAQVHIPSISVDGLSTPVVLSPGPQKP
The essentials: as §1

The next experiment concerns the target T3, GABPA (Homo sapiens, UniProt Q06546 1-454).
T3 sequence: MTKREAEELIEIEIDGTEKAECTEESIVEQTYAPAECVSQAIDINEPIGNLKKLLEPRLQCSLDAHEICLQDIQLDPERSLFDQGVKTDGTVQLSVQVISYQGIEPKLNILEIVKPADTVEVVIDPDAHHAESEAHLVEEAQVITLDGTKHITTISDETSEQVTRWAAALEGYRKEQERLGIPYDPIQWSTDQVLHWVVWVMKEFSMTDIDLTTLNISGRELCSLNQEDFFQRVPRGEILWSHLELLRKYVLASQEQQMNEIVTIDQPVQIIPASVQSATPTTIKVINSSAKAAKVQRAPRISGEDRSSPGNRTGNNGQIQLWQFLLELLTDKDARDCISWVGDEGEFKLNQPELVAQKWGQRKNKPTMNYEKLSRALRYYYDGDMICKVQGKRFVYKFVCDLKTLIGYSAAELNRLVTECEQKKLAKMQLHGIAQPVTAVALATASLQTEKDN
Put shortly: as §1

In another experiment the target is T4, ERG (Homo sapiens, UniProt P11308 1-479).
T4 sequence: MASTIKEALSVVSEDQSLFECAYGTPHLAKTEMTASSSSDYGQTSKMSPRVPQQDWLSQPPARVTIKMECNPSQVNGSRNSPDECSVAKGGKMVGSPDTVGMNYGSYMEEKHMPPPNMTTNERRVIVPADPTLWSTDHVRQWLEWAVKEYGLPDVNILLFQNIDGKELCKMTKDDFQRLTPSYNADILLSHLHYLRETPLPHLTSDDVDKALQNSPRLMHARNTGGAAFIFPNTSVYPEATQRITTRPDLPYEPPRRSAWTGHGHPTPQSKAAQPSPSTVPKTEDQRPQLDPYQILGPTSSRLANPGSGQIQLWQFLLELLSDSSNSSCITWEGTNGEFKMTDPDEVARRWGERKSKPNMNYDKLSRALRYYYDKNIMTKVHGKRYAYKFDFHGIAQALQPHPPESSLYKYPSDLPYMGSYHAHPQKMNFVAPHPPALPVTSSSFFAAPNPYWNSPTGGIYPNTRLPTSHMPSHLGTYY
Put shortly: as §1

In the next experiment the target is ELF1 (Homo sapiens, UniProt P32519 1-619). The essentials: as §1
A further experiment has as its target T5, EHF (Homo sapiens, UniProt Q9NZC4 1-300).
T5 sequence: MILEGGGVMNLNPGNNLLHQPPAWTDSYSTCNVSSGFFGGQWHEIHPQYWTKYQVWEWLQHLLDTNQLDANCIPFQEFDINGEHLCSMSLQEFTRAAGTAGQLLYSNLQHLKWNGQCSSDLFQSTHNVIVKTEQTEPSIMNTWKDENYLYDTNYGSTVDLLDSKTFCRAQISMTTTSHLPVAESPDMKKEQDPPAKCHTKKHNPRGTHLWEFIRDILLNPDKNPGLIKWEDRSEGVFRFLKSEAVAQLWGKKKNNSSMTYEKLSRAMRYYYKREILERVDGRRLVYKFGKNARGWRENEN
The essentials: as §1

A further experiment concerns the target SPI1 (Homo sapiens, UniProt P17947 1-270). The essentials: as §1
The next experiment addresses SPIB (Homo sapiens, UniProt Q01892 1-262). The essentials:
as §1

The target in another experiment is T6, ELK3 (Homo sapiens, UniProt P41970 1-407).
T6 sequence: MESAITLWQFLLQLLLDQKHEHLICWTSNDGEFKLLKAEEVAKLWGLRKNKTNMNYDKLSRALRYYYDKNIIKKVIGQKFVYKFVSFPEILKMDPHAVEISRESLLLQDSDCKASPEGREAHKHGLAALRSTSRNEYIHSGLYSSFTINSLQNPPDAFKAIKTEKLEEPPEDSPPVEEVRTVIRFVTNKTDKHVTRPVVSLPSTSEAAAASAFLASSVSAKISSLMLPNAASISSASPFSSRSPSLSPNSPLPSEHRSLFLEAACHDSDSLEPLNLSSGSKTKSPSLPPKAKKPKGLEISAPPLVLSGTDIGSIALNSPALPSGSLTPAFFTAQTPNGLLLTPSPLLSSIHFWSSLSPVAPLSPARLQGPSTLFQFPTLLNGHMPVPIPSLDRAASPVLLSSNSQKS
Put shortly: as §1

For another experiment, the target named is T7, FEV (Homo sapiens, UniProt Q99581 1-238).
T7 sequence: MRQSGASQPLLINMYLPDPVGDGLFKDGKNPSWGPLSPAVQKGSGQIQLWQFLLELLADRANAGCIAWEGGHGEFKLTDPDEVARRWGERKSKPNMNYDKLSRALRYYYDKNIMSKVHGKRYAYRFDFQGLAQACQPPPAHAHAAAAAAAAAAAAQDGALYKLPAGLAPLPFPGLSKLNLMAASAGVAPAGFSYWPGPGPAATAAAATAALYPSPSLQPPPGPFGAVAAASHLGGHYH
The essentials:
as §1

The target in another experiment is ETV5 (Homo sapiens, UniProt P41161 1-510). The essentials:
as §1

Another experiment deals with T8, SPIC (Homo sapiens, UniProt Q8N5J4 1-248).
T8 sequence: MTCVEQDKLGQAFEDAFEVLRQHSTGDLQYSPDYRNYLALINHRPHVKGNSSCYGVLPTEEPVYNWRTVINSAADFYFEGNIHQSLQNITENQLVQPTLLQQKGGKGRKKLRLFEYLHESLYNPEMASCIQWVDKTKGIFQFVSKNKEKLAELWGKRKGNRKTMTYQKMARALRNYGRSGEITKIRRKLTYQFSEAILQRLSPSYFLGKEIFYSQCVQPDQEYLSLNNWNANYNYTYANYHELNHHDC
Put shortly: as §1

For a further experiment, the target named is ELF4 (Homo sapiens, UniProt Q99607 1-663). Put shortly: as §1
The next experiment has as its target T9, ELK4 (Homo sapiens, UniProt P28324-2 1-405).
T9 sequence: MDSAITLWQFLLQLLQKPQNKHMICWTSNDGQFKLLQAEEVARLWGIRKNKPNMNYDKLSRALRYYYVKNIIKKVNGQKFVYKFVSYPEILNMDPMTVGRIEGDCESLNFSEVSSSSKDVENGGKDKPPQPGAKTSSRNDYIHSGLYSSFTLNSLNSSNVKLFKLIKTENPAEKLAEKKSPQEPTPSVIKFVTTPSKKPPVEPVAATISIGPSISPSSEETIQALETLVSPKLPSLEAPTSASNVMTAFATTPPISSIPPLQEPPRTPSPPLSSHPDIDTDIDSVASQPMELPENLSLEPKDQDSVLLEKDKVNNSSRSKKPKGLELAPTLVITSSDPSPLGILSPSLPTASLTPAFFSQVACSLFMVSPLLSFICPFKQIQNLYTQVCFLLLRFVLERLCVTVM
Put shortly:
as §1

The next experiment concerns the target T10, ETV2 (Homo sapiens, UniProt O00321 1-342).
T10 sequence: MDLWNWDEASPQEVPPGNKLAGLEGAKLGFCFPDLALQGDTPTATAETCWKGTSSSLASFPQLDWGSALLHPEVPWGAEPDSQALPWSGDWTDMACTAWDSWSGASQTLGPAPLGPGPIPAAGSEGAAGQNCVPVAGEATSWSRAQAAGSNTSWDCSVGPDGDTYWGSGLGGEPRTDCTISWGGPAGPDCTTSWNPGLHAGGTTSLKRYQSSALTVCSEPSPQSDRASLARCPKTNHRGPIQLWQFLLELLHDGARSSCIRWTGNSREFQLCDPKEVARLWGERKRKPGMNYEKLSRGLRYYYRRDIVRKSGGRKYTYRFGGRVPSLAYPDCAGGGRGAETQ
Put shortly: as §1

For another experiment, the target named is T11, ELF3 (Homo sapiens, UniProt P78545 1-371).
T11 sequence: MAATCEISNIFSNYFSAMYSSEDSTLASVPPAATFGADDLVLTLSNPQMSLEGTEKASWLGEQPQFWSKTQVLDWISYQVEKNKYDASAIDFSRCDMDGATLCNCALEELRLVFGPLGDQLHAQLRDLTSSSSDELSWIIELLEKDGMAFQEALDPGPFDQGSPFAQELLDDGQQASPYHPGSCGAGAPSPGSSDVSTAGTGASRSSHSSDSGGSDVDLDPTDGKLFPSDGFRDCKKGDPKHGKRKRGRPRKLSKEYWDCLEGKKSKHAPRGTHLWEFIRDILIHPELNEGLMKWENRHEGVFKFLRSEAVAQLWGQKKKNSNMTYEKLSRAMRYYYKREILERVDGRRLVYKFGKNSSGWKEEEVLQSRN
Put shortly:
as §1

In another experiment the target is ETV1 (Homo sapiens, UniProt P50549 1-477). The essentials: as §1
Chain of ETV1 (P50549 whole entry): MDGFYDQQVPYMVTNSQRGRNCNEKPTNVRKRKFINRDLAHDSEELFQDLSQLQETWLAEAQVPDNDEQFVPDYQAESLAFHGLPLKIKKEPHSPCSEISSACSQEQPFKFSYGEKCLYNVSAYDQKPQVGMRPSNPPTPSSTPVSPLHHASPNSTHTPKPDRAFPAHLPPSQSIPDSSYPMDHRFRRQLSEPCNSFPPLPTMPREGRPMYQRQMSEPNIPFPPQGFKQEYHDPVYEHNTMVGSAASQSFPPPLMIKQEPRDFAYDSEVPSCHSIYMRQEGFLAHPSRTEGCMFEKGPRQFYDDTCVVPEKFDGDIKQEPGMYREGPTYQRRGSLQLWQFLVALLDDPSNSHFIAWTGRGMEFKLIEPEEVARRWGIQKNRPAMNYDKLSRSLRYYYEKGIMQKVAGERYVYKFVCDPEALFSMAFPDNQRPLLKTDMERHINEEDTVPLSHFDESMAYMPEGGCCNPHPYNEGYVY

Chain of ELF1 (P32519 whole entry): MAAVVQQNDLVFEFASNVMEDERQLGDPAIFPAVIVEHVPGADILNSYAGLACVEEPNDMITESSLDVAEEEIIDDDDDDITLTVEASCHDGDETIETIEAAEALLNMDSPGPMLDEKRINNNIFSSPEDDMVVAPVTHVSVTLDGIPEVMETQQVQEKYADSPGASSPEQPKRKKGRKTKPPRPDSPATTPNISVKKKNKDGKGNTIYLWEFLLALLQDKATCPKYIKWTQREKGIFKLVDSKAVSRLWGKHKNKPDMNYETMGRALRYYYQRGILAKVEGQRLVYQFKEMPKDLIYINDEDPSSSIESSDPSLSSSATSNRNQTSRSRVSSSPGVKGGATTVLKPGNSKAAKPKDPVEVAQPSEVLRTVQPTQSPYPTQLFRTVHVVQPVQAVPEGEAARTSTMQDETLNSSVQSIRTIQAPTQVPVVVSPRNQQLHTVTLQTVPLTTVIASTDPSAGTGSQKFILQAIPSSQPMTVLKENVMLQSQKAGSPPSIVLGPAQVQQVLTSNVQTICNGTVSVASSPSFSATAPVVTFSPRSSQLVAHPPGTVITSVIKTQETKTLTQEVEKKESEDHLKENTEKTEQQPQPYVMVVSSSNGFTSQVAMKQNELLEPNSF
Chain of ETV5 (P41161 whole entry): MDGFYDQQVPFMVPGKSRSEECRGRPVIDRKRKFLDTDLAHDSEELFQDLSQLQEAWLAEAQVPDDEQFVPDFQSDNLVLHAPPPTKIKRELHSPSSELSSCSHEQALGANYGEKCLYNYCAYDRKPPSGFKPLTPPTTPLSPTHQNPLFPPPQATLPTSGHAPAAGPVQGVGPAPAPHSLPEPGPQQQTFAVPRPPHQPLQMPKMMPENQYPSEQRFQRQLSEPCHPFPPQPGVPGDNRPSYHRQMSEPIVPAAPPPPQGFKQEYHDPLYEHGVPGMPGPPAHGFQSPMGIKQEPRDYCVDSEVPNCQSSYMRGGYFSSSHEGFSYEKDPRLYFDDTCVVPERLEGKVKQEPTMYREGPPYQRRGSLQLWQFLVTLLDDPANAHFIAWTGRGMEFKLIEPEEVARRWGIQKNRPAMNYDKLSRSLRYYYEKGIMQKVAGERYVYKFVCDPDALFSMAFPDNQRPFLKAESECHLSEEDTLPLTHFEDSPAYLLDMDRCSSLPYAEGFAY
Chain of ELF4 (Q99607 whole entry): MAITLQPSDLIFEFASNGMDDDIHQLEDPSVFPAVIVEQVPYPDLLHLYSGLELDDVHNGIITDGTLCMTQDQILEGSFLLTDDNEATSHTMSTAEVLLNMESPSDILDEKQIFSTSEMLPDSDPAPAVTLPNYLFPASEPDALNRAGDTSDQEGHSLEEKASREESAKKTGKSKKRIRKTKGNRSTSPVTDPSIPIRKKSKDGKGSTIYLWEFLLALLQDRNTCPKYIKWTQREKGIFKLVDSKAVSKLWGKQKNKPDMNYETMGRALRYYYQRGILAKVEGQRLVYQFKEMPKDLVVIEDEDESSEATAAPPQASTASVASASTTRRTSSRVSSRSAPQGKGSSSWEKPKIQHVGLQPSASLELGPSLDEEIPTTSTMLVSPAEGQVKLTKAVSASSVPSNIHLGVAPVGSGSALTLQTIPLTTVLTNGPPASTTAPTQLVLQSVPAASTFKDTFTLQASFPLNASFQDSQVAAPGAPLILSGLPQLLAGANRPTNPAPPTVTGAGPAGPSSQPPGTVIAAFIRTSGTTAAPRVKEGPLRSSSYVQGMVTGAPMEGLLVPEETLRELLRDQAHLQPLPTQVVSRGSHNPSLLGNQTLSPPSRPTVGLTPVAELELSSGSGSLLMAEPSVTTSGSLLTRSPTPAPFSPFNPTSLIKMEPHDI
Chain of SPIB (Q01892 whole entry): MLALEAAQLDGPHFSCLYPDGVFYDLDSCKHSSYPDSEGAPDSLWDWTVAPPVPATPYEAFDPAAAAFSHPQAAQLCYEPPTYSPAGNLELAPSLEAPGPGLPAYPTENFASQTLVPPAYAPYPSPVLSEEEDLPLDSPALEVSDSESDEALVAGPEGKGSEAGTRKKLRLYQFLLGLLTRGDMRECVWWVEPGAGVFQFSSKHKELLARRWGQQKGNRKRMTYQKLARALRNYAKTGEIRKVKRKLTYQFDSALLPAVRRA

As to CGGATG, the binding signal in the experiment with FLI1 was 1.53 fold enrichment (6-mer frequency, TF over GST control); with ELK1 it was 1.66 fold enrichment (6-mer frequency, TF over GST control); in the experiment with GABPA, 1.49 fold enrichment (6-mer frequency, TF over GST control); with ERG, 1.92 fold enrichment (6-mer frequency, TF over GST control); with ELF1 it was 1.45 fold enrichment (6-mer frequency, TF over GST control); with EHF, 1.67 fold enrichment (6-mer frequency, TF over GST control). Besides, the binding signal with SPI1 was 1.52 fold enrichment (6-mer frequency, TF over GST control); in the experiment with SPIB it was 1.6 fold enrichment (6-mer frequency, TF over GST control); with ELK3, 1.6 fold enrichment (6-mer frequency, TF over GST control); with FEV, 2.16 fold enrichment (6-mer frequency, TF over GST control); with ETV5, 1.71 fold enrichment (6-mer frequency, TF over GST control); with SPIC, 1.48 fold enrichment (6-mer frequency, TF over GST control). For the same sequence, the binding signal with ELF4 was 1.36 fold enrichment (6-mer frequency, TF over GST control); with ELK4 it was 1.31 fold enrichment (6-mer frequency, TF over GST control); with ETV2, 1.39 fold enrichment (6-mer frequency, TF over GST control); with ELF3, 1.48 fold enrichment (6-mer frequency, TF over GST control); with ETV1, 1.74 fold enrichment (6-mer frequency, TF over GST control).

In the case of CACTCA, the binding signal with FLI1 was 1.06 fold enrichment (6-mer frequency, TF over GST control); in the experiment with ELK1, 1.17 fold enrichment (6-mer frequency, TF over GST control); in the experiment with GABPA, 1.25 fold enrichment (6-mer frequency, TF over GST control); in the experiment with ERG, 1.16 fold enrichment (6-mer frequency, TF over GST control); in the experiment with ELF1, 1.24 fold enrichment (6-mer frequency, TF over GST control); with EHF, 1.19 fold enrichment (6-mer frequency, TF over GST control). Besides, the binding signal was 1.08 fold enrichment (6-mer frequency, TF over GST control) with SPI1; 1.21 fold enrichment (6-mer frequency, TF over GST control) with SPIB; 1.19 fold enrichment (6-mer frequency, TF over GST control) with ELK3; 1.16 fold enrichment (6-mer frequency, TF over GST control) in the experiment with FEV; 1.09 fold enrichment (6-mer frequency, TF over GST control) with ETV5; 1.3 fold enrichment (6-mer frequency, TF over GST control) with SPIC. For the same sequence, the binding signal in the experiment with ELF4 is 1.18 fold enrichment (6-mer frequency, TF over GST control); in the experiment with ELK4 it was 1.17 fold enrichment (6-mer frequency, TF over GST control); in the experiment with ETV2, 1.27 fold enrichment (6-mer frequency, TF over GST control); with ELF3, 1.17 fold enrichment (6-mer frequency, TF over GST control); in the experiment with ETV1 it was 1.1 fold enrichment (6-mer frequency, TF over GST control).
